For test [1], the target named is Cytochrome P450 1A2 (Homo sapiens) (UniProt P05177). The test is described as follows: p450-cyp1a2 (AID 410; calls by dose curve; also: potency is read from the fitted curve at half-maximal effect). In short, it runs like this:
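Human CYP1A2 (20nM) demethylated Luciferin-ME at its Km (100uM) in 100mM KPO4. After 10 min compound preincubation, NADPH regeneration ran the reaction 60 min at room temperature. Luciferin was read by luminescence, normalized to 57 uM furafylline.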

In test [2] the target is Mitogen-activated protein kinase 10 (Mus musculus) (UniProt Q61831). The test is described as follows: JNK3 AlphaScreen Assay (AID 530; active = well fitted curve in either direction with a large enough effect, not every such curve was filed as active;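 also: kinase came from lysate of stimulated human HepG2 cells; signal reports phosphorylation of biotinylated GST-cJun 1-79 at Ser73 with 10 µM ATP; series mostly up to about 57 µM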). The method, boiled down:
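JNK3 came from HepG2 lysates pre-activated with IL-1beta and TNF-alpha and phosphorylated biotinylated GST-cJun (1-79) at 10 uM ATP, pH 7.6, room temperature. Compounds were titrated. AlphaScreen signal used anti-phospho-cJun (Ser73) antibody.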
In general terms: In Alpha technology, singlet oxygen from a donor bead excites a nearby acceptor bead.

The target in test [3] is Cytochrome P450 2C9 (Homo sapiens) (UniProt P11712). The test is described as follows: qHTS Assay for Inhibitors and Substrates of Cytochrome P450 2C9 (AID 883). Also: potency is read from the fitted curve at half-maximal effect; nearly all actives have a fitted effect of over 60% in size. In short, it runs like this:
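CYP2C9 deoxyluciferin hydroxylation, 37C, 60 min with NADPH regeneration; 10nM enzyme, 100uM Luciferin-H (KM). Glo detection reagent stopped reaction; luminescence normalized to sulphaphenazole (57uM) full inhibition.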

The target of test [4] is Cytochrome P450 3A4 (Homo sapiens) (UniProt P08684). The test is described as follows: qHTS Assay for Inhibitors and Substrates of Cytochrome P450 3A4 (AID 884). Also: nearly all actives have a fitted effect of over 50% in size. Also: potency is read from the fitted curve at half-maximal effect. In short, it runs like this: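 20 nM human CYP3A4 with 25 uM Luciferin-PPXE (at KM) in 200 mM KPO4, preincubated 10 min with compound; NADPH regeneration started a 60 min RT reaction. Luciferin detected by luminescence, normalized to 57 uM ketoconazole as full inhibition.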
Cytochrome P450 3A4 (Homo sapiens), sequence (P08684 whole entry, looked up): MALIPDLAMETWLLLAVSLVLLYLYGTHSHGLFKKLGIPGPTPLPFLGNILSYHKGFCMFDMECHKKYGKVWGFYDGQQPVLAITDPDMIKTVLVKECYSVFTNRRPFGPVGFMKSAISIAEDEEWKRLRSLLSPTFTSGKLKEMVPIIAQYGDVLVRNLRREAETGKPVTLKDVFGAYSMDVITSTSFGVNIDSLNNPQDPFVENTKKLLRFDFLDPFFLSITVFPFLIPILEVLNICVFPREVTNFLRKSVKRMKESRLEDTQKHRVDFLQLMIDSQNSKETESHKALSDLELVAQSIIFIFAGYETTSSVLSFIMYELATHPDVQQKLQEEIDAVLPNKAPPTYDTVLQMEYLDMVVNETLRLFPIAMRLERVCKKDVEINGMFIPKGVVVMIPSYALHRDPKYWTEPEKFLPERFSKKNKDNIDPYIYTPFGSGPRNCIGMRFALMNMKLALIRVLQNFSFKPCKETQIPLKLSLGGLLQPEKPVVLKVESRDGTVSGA
(qHTS replaces the single test concentration by a dilution series.)

Test [5] shares this target. Nature of the test: qHTS Assay for Activators of Cytochrome P450 3A4 (AID 885). Also: nearly all actives have a fitted effect of over 65% in size. The method, boiled down:
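Quantitative HTS format: compounds preincubated with 20nM human CYP3A4 and Luciferin-PPXE substrate at KM, reaction started by NADPH regeneration, stopped after 60 min, luciferase luminescence read 20 min later.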

Test [6] has as its target Cytochrome P450 2C19 (Homo sapiens) (UniProt P33261). Nature of the test: qHTS Assay for Inhibitors and Substrates of Cytochrome P450 2C19 (AID 899). Also: nearly all actives have a fitted effect of over 60% in size. Also: potency is read from the fitted curve at half-maximal effect. In short, it runs like this: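 In 50mM KPO4, the reaction held 5nM enzyme and KM-level (10uM) Luciferin-H EGE; it ran 60 min at 37C after NADPH regeneration and a 10 min compound preincubation. Luminescence values were scaled to 57uM ketoconazole as complete inhibition.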

Test [7] has as its target 3',5'-cyclic-AMP phosphodiesterase 4B (Homo sapiens) (UniProt Q07343). The test is described as follows: qHTS Assay for Inhibitors of PDE-IV (AID 607; active = well fitted activation curve with a large enough effect in the main read-out, with a control signal flat, not every such curve was filed as active). In short, it runs like this:
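Live HEK293 cells with a modified cyclic nucleotide-gated (CNG) channel report intracellular cAMP via membrane-potential dye fluorescence (ex 535/em 590 nm). Endogenous PDE-IV was targeted. Compounds were tested at up to 22.9 uM final; RO 20-1724 100 uM served as control.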

The target in test [8] is Cytochrome P450 2D6 (Homo sapiens) (UniProt P10635). Nature of the test: qHTS Assay for Inhibitors and Substrates of Cytochrome P450 2D6 (AID 891). Also: nearly all actives have a fitted effect of over 60% in size. Also: potency is read from the fitted curve at half-maximal effect. The method, boiled down: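 Human CYP2D6 (5 nM) with 30 uM Luciferin-ME EGE (at Km) in 100 mM KPO4, compound preincubated 10 min, then NADPH regeneration system for 60 min at room temperature. Luciferin read by luminescence; normalized to 1.43 uM quinidine.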
Cytochrome P450 2D6 (Homo sapiens), sequence (P10635 whole entry, looked up): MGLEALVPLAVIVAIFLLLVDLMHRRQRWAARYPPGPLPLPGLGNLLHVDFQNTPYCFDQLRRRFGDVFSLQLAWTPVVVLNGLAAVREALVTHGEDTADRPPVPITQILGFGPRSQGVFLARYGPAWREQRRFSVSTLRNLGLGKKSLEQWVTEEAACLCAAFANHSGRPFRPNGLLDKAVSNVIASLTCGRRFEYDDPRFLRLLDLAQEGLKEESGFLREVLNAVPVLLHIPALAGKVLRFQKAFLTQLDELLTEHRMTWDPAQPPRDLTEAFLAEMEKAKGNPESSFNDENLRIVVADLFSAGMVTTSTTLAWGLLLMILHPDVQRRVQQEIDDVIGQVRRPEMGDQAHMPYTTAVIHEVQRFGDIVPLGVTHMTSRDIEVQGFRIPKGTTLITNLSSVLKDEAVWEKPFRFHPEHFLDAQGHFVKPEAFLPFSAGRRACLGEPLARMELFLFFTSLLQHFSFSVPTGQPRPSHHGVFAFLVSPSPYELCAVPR

Results filed as inconclusive are left out. The source made the active and inactive calls. Unless noted, calls follow the shape of the dose curve; as a rule, active = well fitted curve in the direction sought with a large enough effect; inconclusive = small, poorly fitted or top-dose-only effect, or another doubt; inactive = no such curve, though single readings can be large; an effect the other way counts as inactive or inconclusive.

Cytochrome P450 2C9 (Homo sapiens), sequence (P11712 whole entry, looked up): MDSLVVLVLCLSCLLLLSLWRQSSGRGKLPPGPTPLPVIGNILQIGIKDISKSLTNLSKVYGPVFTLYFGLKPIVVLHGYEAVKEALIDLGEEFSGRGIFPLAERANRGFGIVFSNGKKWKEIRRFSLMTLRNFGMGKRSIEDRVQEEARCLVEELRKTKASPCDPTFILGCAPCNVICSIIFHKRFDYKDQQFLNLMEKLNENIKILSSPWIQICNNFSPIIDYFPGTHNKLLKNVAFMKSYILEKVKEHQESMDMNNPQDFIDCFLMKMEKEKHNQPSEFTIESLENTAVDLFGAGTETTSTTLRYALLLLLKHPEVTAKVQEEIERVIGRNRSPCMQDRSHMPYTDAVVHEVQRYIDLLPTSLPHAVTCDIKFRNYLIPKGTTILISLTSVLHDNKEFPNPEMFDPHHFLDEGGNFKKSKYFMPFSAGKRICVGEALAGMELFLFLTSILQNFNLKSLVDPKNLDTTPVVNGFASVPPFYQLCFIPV
Cytochrome P450 1A2 (Homo sapiens), sequence (P05177 whole entry, looked up): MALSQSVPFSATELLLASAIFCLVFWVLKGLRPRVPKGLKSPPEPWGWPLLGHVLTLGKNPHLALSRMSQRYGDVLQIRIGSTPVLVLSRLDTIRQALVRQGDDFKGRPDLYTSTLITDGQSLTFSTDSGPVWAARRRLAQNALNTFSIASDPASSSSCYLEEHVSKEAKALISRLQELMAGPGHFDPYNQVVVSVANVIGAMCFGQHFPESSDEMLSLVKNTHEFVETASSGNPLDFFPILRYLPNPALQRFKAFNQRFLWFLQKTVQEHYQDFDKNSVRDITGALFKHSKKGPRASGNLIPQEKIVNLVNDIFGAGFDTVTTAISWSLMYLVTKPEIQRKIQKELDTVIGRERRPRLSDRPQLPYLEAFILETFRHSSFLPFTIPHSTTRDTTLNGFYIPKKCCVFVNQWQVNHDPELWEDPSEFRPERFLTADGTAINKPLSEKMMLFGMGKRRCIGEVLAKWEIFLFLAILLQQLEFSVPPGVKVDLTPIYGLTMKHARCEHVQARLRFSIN
Cytochrome P450 2C19 (Homo sapiens), sequence (P33261 whole entry, looked up): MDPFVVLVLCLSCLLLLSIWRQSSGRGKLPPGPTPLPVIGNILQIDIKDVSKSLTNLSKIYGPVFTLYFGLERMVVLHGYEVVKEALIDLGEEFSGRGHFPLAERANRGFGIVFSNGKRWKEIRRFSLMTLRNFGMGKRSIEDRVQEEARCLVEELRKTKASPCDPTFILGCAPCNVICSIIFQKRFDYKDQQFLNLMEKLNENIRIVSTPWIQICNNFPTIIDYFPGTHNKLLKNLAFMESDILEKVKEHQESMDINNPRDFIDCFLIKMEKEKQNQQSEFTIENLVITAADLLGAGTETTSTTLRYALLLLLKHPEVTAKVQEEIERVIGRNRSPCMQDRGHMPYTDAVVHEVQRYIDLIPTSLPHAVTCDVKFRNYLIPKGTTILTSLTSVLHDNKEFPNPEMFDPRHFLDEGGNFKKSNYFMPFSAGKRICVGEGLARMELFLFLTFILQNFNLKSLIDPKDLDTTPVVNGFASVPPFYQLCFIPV
3',5'-cyclic-AMP phosphodiesterase 4B (Homo sapiens), sequence (Q07343 whole entry, looked up): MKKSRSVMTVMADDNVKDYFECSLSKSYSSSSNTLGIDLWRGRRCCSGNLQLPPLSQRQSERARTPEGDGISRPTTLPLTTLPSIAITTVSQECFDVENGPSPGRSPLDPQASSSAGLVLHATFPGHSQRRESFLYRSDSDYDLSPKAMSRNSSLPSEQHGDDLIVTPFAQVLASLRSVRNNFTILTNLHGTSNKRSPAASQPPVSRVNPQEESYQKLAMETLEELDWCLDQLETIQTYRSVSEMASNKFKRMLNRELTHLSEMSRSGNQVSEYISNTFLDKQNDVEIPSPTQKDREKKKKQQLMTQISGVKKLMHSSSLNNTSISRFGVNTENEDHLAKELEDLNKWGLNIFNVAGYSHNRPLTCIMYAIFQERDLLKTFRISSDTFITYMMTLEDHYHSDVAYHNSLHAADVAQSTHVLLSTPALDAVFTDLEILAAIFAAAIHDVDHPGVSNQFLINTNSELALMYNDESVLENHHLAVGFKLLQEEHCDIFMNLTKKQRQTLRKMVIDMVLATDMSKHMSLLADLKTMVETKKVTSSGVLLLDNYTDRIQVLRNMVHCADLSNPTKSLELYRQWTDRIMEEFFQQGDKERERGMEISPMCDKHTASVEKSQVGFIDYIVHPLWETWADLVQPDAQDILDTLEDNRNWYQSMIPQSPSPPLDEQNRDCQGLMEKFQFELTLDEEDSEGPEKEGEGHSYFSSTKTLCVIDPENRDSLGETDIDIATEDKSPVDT

As for `CCC[C@@H]1C[C@@]1(CCC)C(NS(=O)(=O)c1cccc2cccnc12)c1ccc(Cl)cc1` (some centres undefined), the Potency entry in test [1], in test [2] and in test [5] was “inactive” throughout. Moreover, the Potency in test [3] was 7.94 µM (active); in test [4], 0.794 µM (active); in test [6], 3.16 µM (active).

Turning to `NCCC[C@@H](CC(=O)N[C@@H]1CCCC[C@H]1C(=O)N[C@H](CC(=O)N[C@@H](CCC(=O)O)CC(=O)O)Cc1c[nH]c2ccccc12)NC(=O)C[C@H](CO)NC(=O)[C@@H]1CCCC[C@H]1N`, the Potency result in test [1], in test [2], in test [7], in test [8] and in test [6] was “inactive” each time.

As for `S=C(Nc1ccccc1)Nc1ccccc1C#Cc1ccccc1`, the Potency in test [1] is 0.501 µM (active); in test [3], 3.98 µM (active); in test [6], 3.16 µM (active). Moreover, the Potency result in test [2] and in test [5] was “inactive” throughout.

`CCC/C=C(\CCC)C(NP(=O)(c1ccccc1)c1ccccc1)c1ccc(C(F)(F)F)cc1` (centres undefined): the Potency result in test [1], in test [2] and in test [4] was “inactive” in each case.

On to `CCC/C=C(\CCC)C(NS(=O)(=O)c1cccc2cccnc12)c1ccc(C(=O)OC)cc1` (centres undefined), for which the Potency was 6.31 µM (active) in test [1], 1.58 µM (active) in test [3], 5.01 µM (active) in test [4] and 3.16 µM (active) in test [6]. Further, the Potency result in test [2] and in test [5] was “inactive” in each case.

For `COC(=O)[C@@]1(Cc2ccc(F)cc2)[C@H]2c3cc(C(=O)N4CCCC4)n(CCc4ccc(OC)c(Br)c4)c3C[C@H]2CN1C(=O)c1ccccc1`, the Potency was 15.8 µM (active) in test [1], 3.16 µM (active) in test [3], 2.51 µM (active) in test [4] and 5.01 µM (active) in test [6]. Further, the Potency entry in test [2] and in test [5] was “inactive” in each case.

For the compound `CCCC[C@@H]1C[C@H]1C(NC(=O)c1cccs1)c1ccc(C(F)(F)F)cc1` (some centres undefined), the Potency is 2 µM (active) in test [1], 1.58 µM (active) in test [3] and 3.16 µM (active) in test [4]. Moreover, the Potency result in test [2], in test [5] and in test [6] was “inactive” each time.

As to `C=C1C(=O)C=C2CN(C(=O)c3ccccc3)[C@@](Cc3ccc(F)cc3)(C(=O)OC)[C@@H]12`, the Potency in test [1] was 15.8 µM (active); in test [3], 3.98 µM (active); in test [4], 7.94 µM (active); in test [6], 5.01 µM (active). For the same compound, the Potency entry in test [2] and in test [5] was “inactive” throughout.

As for `Cc1cc(C(=O)N[C@@H](c2ccccc2)[C@]2(C)C[C@H]2[C@@H](C)C(=O)Nc2ccc3ccccc3c2)n(C)n1`, the figures for the Potency in test [1], in test [3] and in test [4] were 12.6 µM (active), 3.98 µM (active) and 0.794 µM (active), respectively. For the same compound, the Potency result in test [2] and in test [5] was “inactive” throughout.

Regarding `CC(C)C[C@@H](CC(=O)N[C@H](CC(=O)N[C@@H]1CCNC[C@H]1C(=O)N[C@H](CC(=O)N[C@@H](CCC(=O)O)CC(=O)O)Cc1ccccc1)C(C)C)NC(=O)[C@@H]1CCCC[C@H]1N`, the Potency entry in test [1], in test [2], in test [7] and in test [8] was “inactive” throughout.

Regarding `c1ccc2c(c1)Cc1cc3ccccc3nc1-2`, the Potency in test [1] was 0.1 µM (active); in test [3] it was 10 µM (active); in test [4], 20 µM (active); in test [8], 12.6 µM (active); in test [6], 5.01 µM (active). Besides, the Potency entry in test [2] and in test [5] was “inactive” each time.

On to `CCCC[C@@H]1C[C@H]1C(NC(=O)c1ccc(C(F)(F)F)cc1)c1ccc(C(=O)OC)cc1` (some centres undefined), for which the results for the Potency in test [1] and in test [4] were 15.8 µM (active) and 5.01 µM (active), respectively. In addition, the Potency result in test [2] and in test [5] was “inactive” each time.

With `Cc1cc(CNC(=O)[C@H]2C[C@@H]2[C@H](NP(=O)(c2ccccc2)c2ccccc2)c2ccccc2)nn1C`, the Potency entry in test [1], in test [2] and in test [5] was “inactive” throughout. Also, the Potency in test [4] is 2.51 µM (active).

On to `CC(C)(C)[Si](C)(C)c1c2c(nc3ccc(OCc4ccccc4)cc13)-c1cccc(=O)n1C2`, for which, in test [1], the Potency is 5.01 µM (active). The Potency entry in test [2] and in test [5] was “inactive” throughout.

As for `COC(=O)[C@@]1(Cc2ccc(OC)cc2)[C@H]2c3cc(C(=O)N4CCCC4)n(Cc4ccc(C(F)(F)F)nc4)c3C[C@H]2CN1C(=O)c1ccccc1`, the Potency result in test [1], in test [2] and in test [5] was “inactive” in each case. In addition, the Potency in test [4] is 3.16 µM (active).

As for `CC[C@H]1C2=C3C(CC[C@H]4C(OCc5ccc(F)cc5C(F)(F)F)OC[C@](C)([C@@H]34)N(C(=O)OC(C)(C)C)C2)C(COC(C)=O)C1COC(C)=O` (some centres undefined), the Potency result in test [1], in test [2] and in test [5] was “inactive” throughout.

For `COC(=O)[C@@H]1C[C@H]1[C@@H](NC(=O)c1cc(C)nn1C)c1ccccc1`, in test [1], the Potency is 15.8 µM (active). Moreover, the Potency entry in test [2] and in test [5] was “inactive” each time.

Turning to `COC(=O)c1ccc(C23CC2(C(NP(=O)(c2ccccc2)c2ccccc2)c2ccccc2)C3)cc1` (centres undefined), the Potency in test [1] was 15.8 µM (active); in test [4] it was 3.16 µM (active). The Potency entry in test [2] and in test [5] was “inactive” throughout.

Regarding `CCCC[C@@H]1C[C@H]1C(NC(=O)c1cccs1)c1ccccc1C(F)(F)F` (some centres undefined), the Potency was 6.31 µM (active) in test [1], 3.16 µM (active) in test [4] and 0.631 µM (active) in test [6]. Moreover, the Potency entry in test [2] and in test [5] was “inactive” each time.

Consider `COC(=O)[C@@]1(Cc2ccc(F)cc2)[C@H]2c3cc(C(=O)N(C)C)n(Cc4ccc(C)o4)c3C[C@H]2CN1C(=O)c1ccccc1`, for which the Potency entry in test [1], in test [2] and in test [5] was “inactive” in each case. In addition, the Potency in test [4] was 2.51 µM (active).

As for `C[C@@H](C(=O)NCc1ccccn1)[C@H]1C[C@]1(C)[C@H](NC(=O)OCc1ccccc1)c1ccccc1`, the Potency in test [1] is 25.1 µM (active); in test [4], 5.01 µM (active); in test [8] it was 12.6 µM (active); in test [6], 2 µM (active). In addition, the Potency entry in test [2] and in test [5] was “inactive” throughout.
